Assay [1] can be described thus: NCI Yeast Anticancer Drug Screen. Data for the rad50 strain (AID 155).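 Further: 0% = growth of vehicle-only cultures of the same strain.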 As to conditions: S. cerevisiae rad50 strain growth inhibition, stronger effect = higher value. In outline:
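Growth of the mutant yeast was measured after compound exposure and referenced to vehicle-treated cultures.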

Assay [2] in a line: NCI Yeast Anticancer Drug Screen. Data for the mec2-1 strain (AID 157). As to conditions: S. cerevisiae mec2-1 strain, stronger effect = higher value. In outline: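 Yeast mec2-1 mutant treated with compound. Readout: growth inhibition vs vehicle controls.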
Assay [3] in a line: NCI Yeast Anticancer Drug Screen. Data for the sgs1 mgt1 strain (AID 161).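 Further: 0% = growth of cultures given vehicle only.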 As to conditions: S. cerevisiae sgs1 mgt1 strain, stronger effect = higher value. In outline: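 Inhibition of yeast growth, normalised to vehicle-treated controls, is reported for a strain bearing genetic alterations in DNA damage repair.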
Assay [4] is described as follows: NCI Yeast Anticancer Drug Screen. Data for the cln2 rad14 strain (AID 165).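 Further: 0% = growth equal to vehicle treated cultures.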 As to conditions: S. cerevisiae cln2 rad14 strain, stronger effect = higher value. The procedure, abridged:
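cln2 rad14 yeast strain; compound exposure; growth inhibition read vs vehicle controls.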

The nature of assay [5]: NCI Yeast Anticancer Drug Screen. Data for the bub3 strain (AID 167). Conditions: S. cerevisiae bub3 mutant strain, stronger effect = higher value. The procedure, abridged:
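Whole-cell yeast assay. The mutant strain was incubated with compounds, and growth inhibition was determined by comparison with vehicle-treated cells.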

Assay [6] can be described thus: NCI Yeast Anticancer Drug Screen. Data for the mlh1 rad18 strain (AID 175). As to conditions: S. cerevisiae mlh1 rad18 strain growth inhibition, stronger effect = higher value. In outline: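 Yeast w/ defined DNA-repair lesions; compound exposure; growth vs vehicle controls → % inhibition.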
Where [7] appears, read: at 5.0 µM (retest, dose inferred, filed as 0.5).
Setting [8] is: at 50.0 µM (retest, dose inferred, filed as 5.0).

Values joined by “and” are separate entries in the source; they are usually repeats but may differ in a detail not shown here. Equal values may be shown once. Compounds without any hit were thinned out: in the full panel of roughly 79,000, 15% have a hit. A structure can be active in one record and inactive in another. Active and inactive are the calls of the source. No stated cut-off is given here; in the data, active means growth inhibition above about 70%; inactive means the rest.

Turning to `C=CCCC(=O)O`, the growth inhibition is 6% (inactive) in assay [1] (setting [7]); 7% (inactive) in assay [1] (setting [8]); 1.25% (inactive) and 2.45% (inactive) in assay [1] (at 50.0 µM); 7% (inactive) in assay [2] (setting [7]); 2% (inactive) in assay [2] (setting [8]); -2.15% (inactive) and -0.6% (inactive) in assay [2] (at 50.0 µM). The growth inhibition is 5% (inactive) in assay [3] (setting [7]); 3% (inactive) in assay [3] (setting [8]); -11.3% (inactive) and 4.3% (inactive) in assay [3] (at 50.0 µM); 4% (inactive) in assay [4] (setting [7]); 4% (inactive) in assay [4] (setting [8]); 54.4% (inactive) and 5.75% (inactive) in assay [4] (at 50.0 µM). The growth inhibition is 4% (inactive) in assay [5] (setting [7]); 1% (inactive) in assay [5] (setting [8]); 64.5% (inactive) and 9.55% (inactive) in assay [5] (at 50.0 µM); 0% (inactive) in assay [6] (setting [7]); 2% (inactive) in assay [6] (setting [8]); -40.5% (inactive) and 0.95% (inactive) in assay [6] (at 50.0 µM).

On to `N#CC1Sc2ccccc2N1C(=O)OCc1ccccc1` (centres undefined), for which the growth inhibition in assay [1] (setting [7]) was 7% (inactive); in assay [1] (setting [8]), 86% (active); in assay [1] (at 50.0 µM) it was 90.1% (active); in assay [2] (setting [7]), 4% (inactive); in assay [2] (setting [8]), 86% (active); in assay [2] (at 50.0 µM), 86.8% (active). The growth inhibition was 11% (inactive) in assay [3] (setting [7]); 89% (active) in assay [3] (setting [8]); 94% (active) in assay [3] (at 50.0 µM); 11% (inactive) in assay [4] (setting [7]); 82% (active) in assay [4] (setting [8]); 81.2% (active) in assay [4] (at 50.0 µM). For the same compound, the growth inhibition in assay [5] (setting [7]) was 20% (inactive); in assay [5] (setting [8]), 91% (active); in assay [5] (at 50.0 µM) it was 93.5% (active); in assay [6] (setting [7]), 9% (inactive); in assay [6] (setting [8]) it was 90% (active); in assay [6] (at 50.0 µM), 91.8% (active).

For `C=C1C(=O)N2c3ccccc3C(C)(C)C2(S)C(=O)N1C` (centres undefined), the growth inhibition in assay [1] (setting [7]) was 9% (inactive); in assay [1] (setting [8]), 87% (active); in assay [1] (at 50.0 µM), 88.8% (active); in assay [2] (setting [7]), 3% (inactive); in assay [2] (setting [8]) it was 86% (active); in assay [2] (at 50.0 µM), 95.6% (active). Moreover, the growth inhibition in assay [3] (setting [7]) was 3% (inactive); in assay [3] (setting [8]) it was 67% (inactive); in assay [3] (at 50.0 µM), 96.5% (active); in assay [4] (setting [7]), -9% (inactive); in assay [4] (setting [8]), 40% (inactive); in assay [4] (at 50.0 µM), 63.9% (inactive). The growth inhibition in assay [5] (setting [7]) was -5% (inactive); in assay [5] (setting [8]), 78% (active); in assay [5] (at 50.0 µM) it was 93.6% (active); in assay [6] (setting [7]) it was 5% (inactive); in assay [6] (setting [8]), 83% (active); in assay [6] (at 50.0 µM), 96.7% (active).

With `O=C(NO)c1cccnc1`, the growth inhibition was 2% (inactive) in assay [1] (setting [7]); 3% (inactive) in assay [1] (setting [8]); 66.3% (inactive) in assay [1] (at 50.0 µM); 2% (inactive) in assay [2] (setting [7]); -1% (inactive) in assay [2] (setting [8]); 16.1% (inactive) in assay [2] (at 50.0 µM). Also, the growth inhibition was -4% (inactive) in assay [3] (setting [7]); -3% (inactive) in assay [3] (setting [8]); 29.1% (inactive) in assay [3] (at 50.0 µM); 1% (inactive) in assay [4] (setting [7]); 0% (inactive) in assay [4] (setting [8]); 14.8% (inactive) in assay [4] (at 50.0 µM). The growth inhibition in assay [5] (setting [7]) is 4% (inactive); in assay [5] (setting [8]), -2% (inactive); in assay [5] (at 50.0 µM), 11.8% (inactive); in assay [6] (setting [7]), 3% (inactive); in assay [6] (setting [8]), 5% (inactive); in assay [6] (at 50.0 µM), 16.4% (inactive).

For `CCOC(=O)C(C(=O)c1ccccc1)C(=O)c1ccccc1`, the growth inhibition is 29% (inactive) in assay [1] (setting [7]); 85% (active) in assay [1] (setting [8]); -24.3% (inactive) and 90.8% (active) in assay [1] (at 50.0 µM); 29% (inactive) in assay [2] (setting [7]); 93% (active) in assay [2] (setting [8]); -14.4% (inactive) and 91.2% (active) in assay [2] (at 50.0 µM). In addition, the growth inhibition was 37% (inactive) in assay [3] (setting [7]); 82% (active) in assay [3] (setting [8]); -4.65% (inactive) and 92% (active) in assay [3] (at 50.0 µM); 34% (inactive) in assay [4] (setting [7]); 56% (inactive) in assay [4] (setting [8]); -21.1% (inactive) and 90.6% (active) in assay [4] (at 50.0 µM). Further, the growth inhibition in assay [5] (setting [7]) was 35% (inactive); in assay [5] (setting [8]), 92% (active); in assay [5] (at 50.0 µM), -0.95% (inactive) and 90.5% (active); in assay [6] (setting [7]), 35% (inactive); in assay [6] (setting [8]), 97% (active); in assay [6] (at 50.0 µM), -22% (inactive) and 90.8% (active).

On to `COc1cccc(NC(=S)N2CCCCC2)c1`, for which the growth inhibition was -158% (inactive) in assay [1] (setting [7]); -160% (inactive) in assay [1] (setting [8]); 38.4% (inactive) in assay [1] (at 50.0 µM); -51% (inactive) in assay [2] (setting [7]); -58% (inactive) in assay [2] (setting [8]); -0.45% (inactive) in assay [2] (at 50.0 µM). Further, the growth inhibition in assay [3] (setting [7]) was -69% (inactive); in assay [3] (setting [8]) it was -61% (inactive); in assay [3] (at 50.0 µM), -8.25% (inactive); in assay [4] (setting [7]), -69% (inactive); in assay [4] (setting [8]), -102% (inactive); in assay [4] (at 50.0 µM), -82.4% (inactive). The growth inhibition was -60% (inactive) in assay [5] (setting [7]); -58% (inactive) in assay [5] (setting [8]); 14.7% (inactive) in assay [5] (at 50.0 µM); -132% (inactive) in assay [6] (setting [7]); -151% (inactive) in assay [6] (setting [8]); 20.9% (inactive) in assay [6] (at 50.0 µM).

On to `COC(=O)C(CC(C)=O)CS(=O)(=O)CC(=O)C(=O)Nc1cccc([N+](=O)[O-])c1` (centres undefined), for which the growth inhibition is 4% (inactive) in assay [1] (setting [7]); 98% (active) in assay [1] (setting [8]); 99.5% (active) in assay [1] (at 50.0 µM); 3% (inactive) in assay [2] (setting [7]); 99% (active) in assay [2] (setting [8]); 99.5% (active) in assay [2] (at 50.0 µM). Also, the growth inhibition in assay [3] (setting [7]) was 7% (inactive); in assay [3] (setting [8]) it was 99% (active); in assay [3] (at 50.0 µM), 99.2% (active); in assay [4] (setting [7]), 3% (inactive); in assay [4] (setting [8]) it was 98% (active); in assay [4] (at 50.0 µM), 98.2% (active). Further, the growth inhibition was 5% (inactive) in assay [5] (setting [7]); 98% (active) in assay [5] (setting [8]); 99.2% (active) in assay [5] (at 50.0 µM); -2% (inactive) in assay [6] (setting [7]); 98% (active) in assay [6] (setting [8]); 99.2% (active) in assay [6] (at 50.0 µM).

Consider `O=C1C=CC(=O)C(c2ccc3ccccc3c2)=C1`, for which the growth inhibition is 90% (active) in assay [1] (setting [7]); 98% (active) in assay [1] (setting [8]); 99% (active) in assay [1] (at 50.0 µM); 96% (active) in assay [2] (setting [7]); 99% (active) in assay [2] (setting [8]); 99.1% (active) in assay [2] (at 50.0 µM). For the same compound, the growth inhibition in assay [3] (setting [7]) was 85% (active); in assay [3] (setting [8]), 99% (active); in assay [3] (at 50.0 µM), 99.2% (active); in assay [4] (setting [7]) it was 73% (active); in assay [4] (setting [8]), 98% (active); in assay [4] (at 50.0 µM) it was 98.8% (active). Further, the growth inhibition in assay [5] (setting [7]) was 91% (active); in assay [5] (setting [8]), 97% (active); in assay [5] (at 50.0 µM), 99% (active); in assay [6] (setting [7]), 97% (active); in assay [6] (setting [8]), 99% (active); in assay [6] (at 50.0 µM), 99% (active).

(Values after PubChem BioAssay (NCI).)
